In PubChem BioAssay (EPA / NIEHS):
The source made the active and inactive calls. Rule for the calls: active = hit-call score of the fitted dose curve at least 0.9, where 1 is the maximum; inactive = score below 0.9.

Experiment: ATG_CRE_CIS: Attagene CIS-FACTORIAL HepG2 Assay for human cAMP Responsive Element (CRE) binding protein 3 (AID 2282926)
Conditions: HepG2 CRE cis-reporter, Attagene multiplexed mRNA; actives raise or lower the signal
Procedure: ATG_CIS is a cell-based, multiplexed-readout assay that uses HepG2, a human liver cell line, with measurements taken at 24 hours after chemical dosing in a 24-well plate.ATG_CRE_CIS is one of 52 assay component(s) measured or calculated from the ATG_CIS assay. It is designed to make measurements of mRNA induction, a form of inducible reporter, as detected with fluorescence intensity signals by Reverse transcription polymerase chain reaction (RT-PCR) and Capillary electrophoresis technology.Data from the assay component ATG_CRE_CIS was analyzed into 1 assay endpoint. This assay endpoint, ATG_CRE_CIS, was analyzed with bidirectional fitting relative to DMSO as the negative control and baseline of activity. Using a type of inducible reporter, measures of mRNA for gain or loss-of-signal activity can be used to understand the reporter gene at the transcription factor-level as they relate to the gene CREB3. Furthermore, this assay endpoint can be referred to as a primary readout, because this assay has produced multiple assay endpoints where this one serves a reporter gene function. To generalize the intended target to other relatable targets, this assay endpoint is annotated to the dna binding intended target family, where the subfamily is basic leucine zipper.
Human liver HepG2 cells are transiently transfected with multiple reporter transcription units (MRTUs) in 6-well plates using FuGene 6 reagent (Roche; 3 ml FuGene/1 mg DNA). The MRTU constructs are regulated by a cis-regulating element (promoter). […] A major difference between the CIS and TRANS system is that in CIS activities of endogenous TFs are measured, whereas the TRANS assay evaluates changes in activities of exogenous, chimeric NR-Gal4 proteins. […] At the end of 24 hour incubation, total RNA was isolated using TriZol reagent (Invitrogen). The isolated RNA is then reverse-transcribed using oligo(dT) primer and Mo-MLV reverse transcriptase (Invitrogen) with DNAse I (Ambion) treatment for 30 min. The one-tenth of the produced cDNA was amplified by PCR using Taq DNA polymerase (Invitrogen) and two reporter sequence-specific primers. The PCR products were fluorescently labeled by primer extension with 6-arboxyfluorescein (6-FAM) 5'-labeled reporter sequence-specific primer (2 min at 95 C, 20 s at 68 C and 10 min at 72 C) and these products were digested with 5U of HpaI (New England Biolabs) for 2h at 37 C. The fragments were purified using Qiaquick PCR columns (Qiagen), analyzed on an ABI 3130xL genetic analyzer (Applied Biosystems) with peak positions identified by using a set of X-rhodamine (ROX)-labeled MapMarker1000 molecular weight standards (BioVentures). The raw capillary electrophoresis data was processed using Attagraph software (Attagene).

Structure (SMILES)	outcome	AC50
O=C(Oc1ccccc1)c1ccccc1	inactive	
[O-][n+]1ccc(Cl)cc1	inactive	
CCCCCCCCCCCCCC	inactive	
CC(C)(Oc1ccc(Cl)cc1)C(=O)O	inactive	
Cc1ccnc(N)c1	inactive	
O=C1NC(=O)[C@@H]2CC=CC[C@H]12	inactive	
CN(C)N=Nc1ccccc1	inactive	
O=C1NC(=O)C2CC=CCC12 (stereo not given)	inactive	
CC[N+](CC)(CC(=O)Nc1c(C)cccc1C)Cc1ccccc1	inactive	
C=CCOC(=O)C(=C)C	inactive	
COC(=O)CCSCCC(=O)OC	inactive	
CCCC[N+]1(C)CCCC1	inactive	
CCCCCCCC#N	inactive	
CCCN[C@H]1CCc2nc(N)sc2C1	inactive	
CC1=C(CC(=O)O)c2cc(F)ccc2/C1=C\c1ccc(S(C)=O)cc1 (stereo not given)	inactive	
CN(C)Cc1cc(C(C)(C)C)c(O)c(C(C)(C)C)c1	inactive	
CCCCCCCCCCCCCCCCCC[N+](C)(C)C		44.4 µM (active)
CC(C)CC(=O)CC(C)C	inactive	
Clc1ccc(Sc2cc(Cl)c(Cl)cc2Cl)cc1	inactive	
CCCCC(CC)COC(=O)CS (stereo not given)	inactive	

Structure (SMILES)	outcome	AC50
C=CC(C)(CCC=C(C)C)OC(=O)c1ccccc1 (stereo not given)	inactive	
CCC(C)C1N=C(C)C(C)S1 (stereo not given)	inactive	
CCCCCCCCCC/C=C/C1CC(=O)OC1=O (stereo not given)	inactive	
Nc1nnc(-c2ccc([N+](=O)[O-])o2)o1	inactive	
COC(=O)/C=C\C(=O)OC	inactive	
Nc1ccc(S(=O)(=O)Nc2cnc3ccccc3n2)cc1	inactive	
CC/C=C/CCO	inactive	
CC/C=C\CCCCCO	inactive	
NC(N)=Nc1nc(CSCCC(N)=NS(N)(=O)=O)cs1	inactive	
CCOC(=O)c1ccccc1	inactive	
O=C(O)c1cc(Cl)cc(Cl)c1O	inactive	
O=C(C1CCCCC1)N1CC(=O)N2CCc3ccccc3C2C1 (stereo not given)	inactive	
Sc1nc2ccccc2s1	inactive	
NC(=O)c1ccc([N+](=O)[O-])cc1Cl	inactive	
OCCc1ccccn1	inactive	
CC(=O)OC(C)(C)Cc1ccccc1	inactive	
CCCCOC(=O)COc1ccc(Cl)cc1Cl	inactive	
Cc1ccccc1S(=O)(=O)O	inactive	
C=C(C)C(=O)OCCCCCC	inactive	
O=C(O)/C=C\C(=O)O	inactive	
